Laboratory results: PubChem BioAssay AID837 (The Scripps Research Institute Molecular Screening Center, 2007)
The source made the active and inactive calls.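 Rule for the calls: active = relative FRET score above 0.01, or acceptor fluorescence over 30% below the sample-well median; inactive = the rest.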

These compounds were tested against Protein Rev (Human immunodeficiency virus type 1 group M subtype B (isolate WMJ22)) (UniProt P05866) (assay: disruptors of Rev peptide-RRE RNA complex – biochemical, FRET, acceptor and relative FRET calls, confirmation (AID 837;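 note: relative FRET combines rise in Cy5 acceptor with fall in fluorescein donor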)). Details: Fl-Rev peptide / Cy5-RRE RNA FRET, 1536-well; at 8 µM.
Chain of Protein Rev (Human immunodeficiency virus type 1 group M subtype B (isolate WMJ22)) (P05866 whole entry, looked up): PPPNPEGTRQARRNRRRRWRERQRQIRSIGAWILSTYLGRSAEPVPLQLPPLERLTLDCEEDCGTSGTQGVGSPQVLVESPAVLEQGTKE

outcome, inactive:
c1coc(CNc2c3c(nc4ccccc24)CCC3)c1
CCOc1ccc2nc3ccc4[nH]onc4c3c2c1
N=c1n(Cc2ccccc2)c2ccccc2n1CC(O)c1ccco1 (stereo not given)
CC(C)OC(=O)c1c2nc3ccccc3nc2n2c1[nH]c(=O)c1ccccc12
COc1cccc(Nc2nc(NCC3CCCO3)c3ccccc3n2)c1 (stereo not given)
CCOc1ccc(C(O)Cn2c(=N)n(CCN3CCCCC3)c3ccccc32)cc1 (stereo not given)
Cc1ccc(C2NC(=O)c3c(sc4c3CCN(C)C4)N2)s1 (stereo not given)
C/C=C/c1ccc(OCCCNC2CCCC2)c(OC)c1
CCCN1C2=NCCN2c2cc(C)c(C)cc21
CCCCOc1ccc(NC2=NC3(CCCCC3)N=C(N)N2)cc1
C=CCn1c(=O)c(C(=O)NCCNCC)c(O)c2ccccc21
CCN(CC)CCCNC(=O)c1cc(-c2ccc(Cl)cc2)on1
O=c1[nH]c(Nc2ccc(F)cc2)cc2ccccc12
CC1CC(c2ccccc2)n2nc(NC(=O)c3cccs3)nc2N1 (stereo not given)
Cc1nc(NC(=O)c2ccc(Br)o2)sc1C

outcome, active:
COc1cccc(OC)c1-c1nn2c(-c3cc(-c4ccccc4)n[nH]3)nnc2s1
CC(NCc1ccc(N(C)C)cc1)C1CC2CCC1C2 (stereo not given)
COc1ccccc1NC1=NC(c2ccc(Cl)cc2)N=C(N)N1 (stereo not given)
CCc1ccc2nc3nc(C)cc(C)c3c(N)c2c1
O=C(N/N=C/c1ccc(F)cc1)c1cc(-c2ccco2)nc2ccccc12 active; quenches the donor
